The nature of test [1]: BSK_CASM3C_SRB: Viability Assessment in the BioMAP Diversity Plus: CASM3C Assay (AID 2283050).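 Also: cells exposed to compound for 24 h.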 The following applies: primary human coronary artery smooth muscle cells.
Read-out in test [2]: Thrombomodulin, THBD (gene 7056)
As to the kind of experiment: BSK_CASM3C_Thrombomodulin: BioMAP Diversity Plus: CASM3C Assay for Thrombomodulin Biomarker Activity (AID 2283051).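 Also: thrombomodulin protein level measured by ELISA 24 h after dosing.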 The following applies: primary human coronary artery smooth muscle cells; actives raise or lower the signal.

Read-out in test [3]: Tissue Factor, F3 (gene 2152)
As to the kind of experiment: BSK_CASM3C_TissueFactor: BioMAP Diversity Plus: CASM3C Assay for Tissue Factor Biomarker Activity (AID 2283052).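 Also: cell surface tissue factor protein level read by ELISA.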 The following applies: primary human coronary artery smooth muscle cells; actives raise or lower the signal.

Read-out in test [4]: Interferon-gamma inducible Protein 10 (IP10), CXCL10 (gene 3627)
In words: BSK_hDFCGF_IP10: BioMAP Diversity Plus: hDFCGF Assay for Interferon-gamma inducible Protein 10 (IP10) Biomarker Activity (AID 2283053). The following applies: primary human foreskin fibroblasts; actives raise or lower the signal. The gist of the method:
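Primary human foreskin fibroblasts exposed to chemicals for 24 h. IP-10 measured by ELISA; changes fitted bidirectionally against DMSO baseline.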

Read-out in test [5]: Urokinase-type plasminogen activator receptor (uPAR), PLAUR (gene 5329)
As to the kind of experiment: BSK_CASM3C_uPAR: BioMAP Diversity Plus: CASM3C Assay for Urokinase-type plasminogen activator receptor (uPAR) Biomarker Activity (AID 2283054).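 Also: cell-surface uPAR protein level quantified by ELISA.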 The following applies: primary human coronary artery smooth muscle cells; actives raise or lower the signal.

Read-out in test [6]: Vascular cell adhesion molecule 1 (VCAM1), VCAM1 (gene 7412)
As to the kind of experiment: BSK_CASM3C_VCAM1: BioMAP Diversity Plus: CASM3C Assay for Vascular cell adhesion molecule 1 (VCAM1) Biomarker Activity (AID 2283055).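 Also: VCAM-1 protein level quantified by ELISA on the cells.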 The following applies: primary human coronary artery smooth muscle cells; actives raise or lower the signal.

Read-out in test [7]: Collagen III, COL3A1 (gene 1281)
In words: BSK_hDFCGF_CollagenIII: BioMAP Diversity Plus: hDFCGF Assay for Collagen III Biomarker Activity (AID 2283056). The following applies: primary human foreskin fibroblasts; actives raise or lower the signal. The gist of the method:
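ELISA readout of Collagen III in human dermal (foreskin) fibroblasts, taken 24 h post-treatment. Gain or loss relative to DMSO vehicle fitted in both directions.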

Read-out in test [8]: Epidermal growth factor receptor (EGFR), EGFR (gene 1956)
In words: BSK_hDFCGF_EGFR: BioMAP Diversity Plus: hDFCGF Assay for Epidermal growth factor receptor (EGFR) Biomarker Activity (AID 2283057). The following applies: primary human foreskin fibroblasts; actives raise or lower the signal. The gist of the method:
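Primary human foreskin fibroblasts (hDFCGF system), sampled 24 h after dosing; EGFR quantified by ELISA. Bidirectional fit relative to DMSO baseline; SRB total-protein staining in parallel cultures for cytotoxicity.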

Read-out in test [9]: Interleukin-8 (IL8), CXCL8 (gene 3576)
In words: BSK_hDFCGF_IL8: BioMAP Diversity Plus: hDFCGF Assay for Interleukin-8 (IL8) Biomarker Activity (AID 2283058). The following applies: primary human foreskin fibroblasts; actives raise or lower the signal. The gist of the method: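 IL-8 levels read by ELISA at 24 hours after dosing human skin fibroblast cultures. Parallel SRB staining assessed overt cytotoxicity, and gain or loss of signal was fitted against DMSO control.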

Test [10] is described as follows: BSK_hDFCGF_Proliferation: Cell Proliferation Assessment in the BioMAP Diversity Plus: hDFCGF Assay (AID 2283059).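 Also: curves fitted for both rise and fall of signal versus DMSO baseline.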 The following applies: primary human foreskin fibroblasts. The procedure, abridged: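 Sub-confluent human foreskin fibroblast cultures receive test chemical […]. Relative cell number is quantified by sulforhodamine B staining (0.1%, after 10% TCA fixation) at 560 nm, with bidirectional fitting referenced to DMSO.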

Read-out in test [11]: Macrophage colony-stimulating factor (MCSF), CSF1 (gene 1435)
In words: BSK_hDFCGF_MCSF: BioMAP Diversity Plus: hDFCGF Assay for Macrophage colony-stimulating factor (MCSF) Biomarker Activity (AID 2283060). The following applies: primary human foreskin fibroblasts; actives raise or lower the signal. The procedure, abridged: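 M-CSF levels read by ELISA at 24 h post-dosing in human skin fibroblasts. Parallel cultures stained with SRB assessed cytotoxicity at the same time point; response fitted in both directions against the DMSO baseline.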

Test [12] in a line: BSK_hDFCGF_SRB: Viability Assessment in the BioMAP Diversity Plus: hDFCGF Assay (AID 2283061).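 Also: cells exposed to compound for 24 h before the read.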 The following applies: primary human foreskin fibroblasts. The gist of the method:
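Viability was read as total protein: after 10% TCA fixation, wells were stained with 0.1% sulforhodamine B and read at 560 nm. Primary human foreskin fibroblasts were dosed for 24 h, with bidirectional fitting versus DMSO.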

Read-out in test [13]: TIMP metallopeptidase inhibitor 1 (TIMP1), TIMP1 (gene 7076)
In words: BSK_hDFCGF_TIMP1: BioMAP Diversity Plus: hDFCGF Assay for TIMP metallopeptidase inhibitor 1 (TIMP1) Biomarker Activity (AID 2283062). The following applies: primary human foreskin fibroblasts; actives raise or lower the signal. The procedure, abridged: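 TIMP-1 measured by ELISA 24 h after chemical dosing of primary human skin fibroblasts, with gain or loss fitted relative to DMSO. Parallel SRB staining (560 nm) monitored overt cytotoxicity.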

Read-out in test [14]: Monokine induced gamma interferon (MIG), CXCL9 (gene 4283)
As to the kind of experiment: BSK_hDFCGF_MIG: BioMAP Diversity Plus: hDFCGF Assay for Monokine induced gamma interferon (MIG) Biomarker Activity (AID 2283063). The following applies: primary human foreskin fibroblasts; actives raise or lower the signal. The gist of the method:
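Human primary foreskin fibroblasts in the hDFCGF system, exposed to test chemical for 24 h; MIG measured by ELISA. Bidirectional curve fitting against DMSO negative control as activity baseline.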

Read-out in test [15]: Matrix Metallopeptidase 1 (MMP1), MMP1 (gene 4312)
In words: BSK_hDFCGF_MMP1: BioMAP Diversity Plus: hDFCGF Assay for Matrix Metallopeptidase 1 (MMP1) Biomarker Activity (AID 2283064). The following applies: primary human foreskin fibroblasts; actives raise or lower the signal. The procedure, abridged: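 hDFCGF primary fibroblasts (human foreskin); chemical added; 24 h; MMP1 by ELISA; bidirectional fit vs DMSO.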

Read-out in test [16]: Vascular cell adhesion molecule 1 (VCAM1), VCAM1 (gene 7412)
In words: BSK_hDFCGF_VCAM1: BioMAP Diversity Plus: hDFCGF Assay for Vascular cell adhesion molecule 1 (VCAM1) Biomarker Activity (AID 2283065).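 As to AC50: VCAM-1 protein level quantified by ELISA after 24 h chemical exposure.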 The following applies: primary human foreskin fibroblasts; actives raise or lower the signal. The procedure, abridged:
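ELISA readout of VCAM-1 on human dermal fibroblast primary cultures, 24 h after chemical exposure. Gain or loss of signal fitted in both directions against DMSO baseline.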

Read-out in test [17]: Plasminogen activator inhibitor-1 (PAI1), SERPINE1 (gene 5054)
As to the kind of experiment: BSK_hDFCGF_PAI1: BioMAP Diversity Plus: hDFCGF Assay for Plasminogen activator inhibitor-1 (PAI1) Biomarker Activity (AID 2283066). The following applies: primary human foreskin fibroblasts; actives raise or lower the signal. The gist of the method:
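Human foreskin fibroblast primary cells, 24 h chemical exposure; PAI-1 measured by ELISA. Bidirectional fitting relative to DMSO; parallel cultures stained with SRB for total protein to flag overt cytotoxicity.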

Read-out in test [18]: Interferon-gamma inducible Protein 10 (IP10), CXCL10 (gene 3627)
In words: BSK_KF3CT_IP10: BioMAP Diversity Plus: KF3CT Assay for Interferon-gamma inducible Protein 10 (IP10) Biomarker Activity (AID 2283068). The following applies: primary human keratinocytes with fibroblasts; actives raise or lower the signal. The procedure, abridged:
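ELISA read-out of IP-10 after 24 h chemical dosing of human skin primary co-culture (keratinocytes, foreskin fibroblasts). Gain or loss of signal relative to DMSO, bidirectional curve fit.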

Test [19] can be described thus: BSK_KF3CT_SRB: Viability Assessment in the BioMAP Diversity Plus: KF3CT Assay (AID 2283069).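 Also: total protein by sulforhodamine B staining as a cytotoxicity measure; read 24 h after compound addition.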 The following applies: primary human keratinocytes with fibroblasts. The procedure, abridged:
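Keratinocytes co-cultured with foreskin fibroblasts (human primary); chemical added, 24 h; fix 10% TCA, stain 0.1% SRB, A560. Bidirectional fit vs DMSO.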

Read-out in test [20]: Intercellular Adhesion Molecule 1 (ICAM1), ICAM1 (gene 3383)
As to the kind of experiment: BSK_KF3CT_ICAM1: BioMAP Diversity Plus: KF3CT Assay for Intercellular Adhesion Molecule 1 (ICAM1) Biomarker Activity (AID 2283067). The following applies: primary human keratinocytes with fibroblasts; actives raise or lower the signal. The gist of the method:
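Cell-surface ICAM-1 was measured by ELISA 24 h after dosing primary human skin keratinocytes co-cultured with fibroblasts. Parallel SRB staining tracked overt cytotoxicity. Gain or loss of signal was fitted relative to DMSO.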

This note sets out measurements from PubChem BioAssay (EPA / NIEHS).

Where “and” joins values, the source holds several entries; their conditions need not be identical. Equal values may be shown once. Where a structure was tested more than once in an assay, its records may differ in their call. Calls of active or inactive are those of the source. The calls were made as follows: active = hit-call score of the fitted dose curve at least 0.9, where 1 is the maximum; inactive = score below 0.9.

Consider `CC(C)c1cccc(C(C)C)c1N`, for which the result in test [1], in [2], in [3], in test [4], in test [5] and in test [6] was inactive. For the same molecule, the outcome in test [7], in test [8], in test [9], in [10], in test [11] and in test [12] was inactive. The result in test [13], in [14], in test [15], in [16], in test [17] and in test [18] was inactive. Also, the result in [19] was inactive.

For the molecule `CC=C(C)C=CC=C(C)C`, the result in test [1], in [2], in [4], in test [5], in test [7] and in test [8] was inactive. The result in test [9], in test [12], in test [13], in [15], in [18] and in test [19] was inactive. The half-maximal activity concentration (AC50) in [3] is 3.97 µM (active); in test [6] it was 16.8 µM (active); in test [10] it was 15.7 µM (active); in [11], 3.97 µM (active); in [16], 6.06 µM (active); in test [17] it was 0.016 µM (active).

Consider `COC(OC)(C(=O)c1ccccc1)c1ccccc1`, for which the result in test [1], in [2], in [3], in test [4], in test [5] and in test [6] was inactive. The outcome in [7], in [8], in test [9], in [10], in [11] and in test [12] was inactive. The outcome in [13], in test [14], in [15], in test [16], in [17] and in [18] was inactive. The outcome in test [19] was inactive.

`Oc1ccccc1Cc1ccccc1O`: the outcome in test [1], in test [2], in test [3], in test [4], in [5] and in test [6] was inactive. Further, the result in test [7], in [8], in test [11], in [13], in test [15] and in test [16] was inactive. The outcome in test [17], in test [20], in test [18] and in test [19] was inactive. For the same molecule, the concentration at half-maximal activity (AC50) was 0.239 µM (active) in [6]; 28.1 µM (active) and 27 µM (active) in test [10]; 1.22 µM (active) and 191 nM (active) in test [12].

For the molecule `Nc1nc(N)nc(-c2ccccc2)n1`, the outcome in [1], in [2], in [3], in [4], in test [5] and in [6] was inactive. For the same molecule, the outcome in test [7], in test [8], in [10], in [11], in [12] and in test [13] was inactive. Besides, the result in test [15], in [16], in [17], in [18] and in test [19] was inactive. For the same molecule, the results for the AC50 in test [3] and in test [6] were 0.0609 µM (active) and 0.268 µM (active), respectively.

With `CCCCCCCCC(CO)CCCCCC` (stereo not given), the result in [1], in test [2], in [3], in test [4], in test [5] and in test [6] was inactive. Moreover, the outcome in test [8], in test [9], in test [13], in test [15], in test [16] and in test [18] was inactive. The outcome in [19] was inactive. The AC50 in test [7] was 4.17 µM (active); in test [10], 4.06 µM (active); in test [11], 4.32 µM (active); in [12], 2 µM (active); in test [17], 3.75 µM (active).

Consider `CCCCCC1=CCCC1=O`, for which the outcome in test [1], in [2], in test [3], in [4], in test [5] and in test [6] was inactive. Moreover, the outcome in test [7], in test [8], in [9], in [10], in [11] and in [12] was inactive. Besides, the result in [13], in [16], in test [17], in [18] and in test [19] was inactive. In addition, the concentration at half-maximal activity (AC50) in test [15] was 0.016 µM (active).
